Out of some 370,000 compounds screened, about 2,000 (0.54%) were called active. The list comes from a sample in which actives are over-represented; it also holds similar structures and randomly drawn compounds. A number with no mark means an inactive call. Rule as the data show it: active = inhibition above about 30%; inactive = the rest.
What follows are compounds tested on Crimean-Congo hemorrhagic fever virus L polyprotein viral ovarian tumor (vOTU) protease domain (assay: CCHFV vOTU protease inhibitors, primary screen, biochemical, Pep-AMC substrate, fluorescence (AID 651958; also: 0% = vehicle wells with enzyme and 100% = no enzyme wells)). Conditions: at 11.5 µM, stronger effect = higher value.
In the case of FC(F)(F)c1cc(C(F)(F)F)c2ccc(N3CCN(c4ccccc4)CC3)nc2n1, the inhibition was -0.35%. Compound COc1ccc2c(c1)CCc1cn3ncc(C#N)c3nc1-2 has an inhibition of -345%. COc1ccc(S(=O)(=O)NC(C)C(=O)N2CCCCCC2)cc1 (stereo not drawn) showed an inhibition of -2.68%. Cc1ccc(S(=O)(=O)/N=S(\C)C(C)C)cc1 (stereo not drawn) was tested, and the inhibition was -11.6%. Compound CC1(C)S[C@@H]2[C@H](NC(=O)COc3ccccc3)C(=O)N2C1C(=O)OCc1ccccc1 (stereo partly drawn) has an inhibition of 3.3%. CC(C)CN1CCC1(C)C(=O)Nc1ccc(OC(F)F)cc1 (stereo not drawn) was tested, and the inhibition was 15.4%. With O=C(c1ccc(N2CCCC2=O)cc1)N1CCN(c2ccc(C(F)(F)F)cc2[N+](=O)[O-])CC1 the inhibition was 3.99%. Work on CC(C)c1ccc(Nc2ncccc2C#N)cc1 yielded an inhibition of 7.01%. Work on COc1ccc(Br)cc1S(=O)(=O)N1CCN=C1C yielded an inhibition of -6.47%. In the case of CCc1nc2ccc(C(=O)Nc3ccc(OC)c(OC)c3)cn2c1N(C)C(=O)c1cccc(OC)c1, the inhibition was 7.94%. For CCc1ccc2c(c1)C1(NN=C(c3ccccc3)S1)C(=O)N2 (stereo not drawn), the inhibition was 1.82%. CCCCCC(=O)N1C[C@H](O)[C@@H](n2cc(COC(=O)c3ccccc3)nn2)C[C@@H]1c1ccc(C)cc1 was tested, and the inhibition was 30.5% (active). O=C1NC(c2ccc(-c3ccccc3[N+](=O)[O-])o2)C(C(=O)c2ccc(Cl)cc2)C(O)(C(F)(F)F)N1 (stereo not drawn) was tested, and the inhibition was 38.5% (active). With C=CCC[C@H](CCCCC)OC(=O)/C=C/[C@H](O)[C@@H](O)C[C@@H](O)CC=C the inhibition was 18.2%. For O=C(Oc1ccccc1C(=S)N1CCCCC1)c1cc([N+](=O)[O-])cc([N+](=O)[O-])c1, the inhibition was -1.38%. In the case of CCOc1cc(S(=O)(=O)NC2CC(C)(C)NC(C)(C)C2)ccc1F, the inhibition was 13.1%. O=C(c1ccc(F)cc1)N1CCC(C(=O)N2CCN(S(=O)(=O)c3ccccc3Br)CC2)CC1 showed an inhibition of -5.29%. Compound Cc1ccc(NS(=O)(=O)c2ccc3c(c2)n(C)c(=O)c(=O)n3C)c(C)c1 has an inhibition of 9.52%. Work on CC(=O)Nc1ccc(C(=O)NNC(=O)CCCCC(=O)NNC(=O)c2ccc(NC(C)=O)cc2)cc1 yielded an inhibition of 2.99%. In the case of Oc1c(Cl)cc(Cl)c(Cl)c1Cc1c(O)c(Cl)cc(Cl)c1Cl, the inhibition was 39% (active). In the case of COc1ccccc1CCNS(=O)(=O)c1cc2c3c(c1)C(C)C(=O)N3CCC2 (stereo not drawn), the inhibition was 14%. COc1ccc2c(c1)[C@@]13CCCCC1[C@@H](C2)NCC3 (stereo partly drawn) showed an inhibition of -1.34%. In the case of N#Cc1cccc(C(=O)NCC2CCN(C(=O)C(=O)c3cc4ccccc4o3)CC2)c1, the inhibition was 5.69%. Compound COc1c(Br)cc2c(C)c(C(=O)N3CCOCC3)oc2c1Br has an inhibition of -3.21%. CC(=O)NS(=O)(=O)c1ccccc1 was tested, and the inhibition was -12.3%. Compound COc1ccc(-n2nnnc2C(c2cccc3ccccc23)N2CCC(n3c(=O)[nH]c4ccccc43)CC2)cc1 (stereo not drawn) has an inhibition of 7.58%. For O=C1Nc2ccccc2-n2nnnc2C1N1CCN(c2cccc(C(F)(F)F)n2)CC1 (stereo not drawn), the inhibition was 32.5% (active). In the case of O=C(OCC(=O)c1cccs1)c1ccc([N+](=O)[O-])o1, the inhibition was 31.4% (active). With COc1cc(CN2CCCC(C(=O)c3ccc(SC)cc3)C2)cc(Cl)c1O (stereo not drawn) the inhibition was 2.91%. Work on Cc1ccc(N(CCC(=O)O)S(=O)(=O)c2cccc(C(F)(F)F)c2)cc1 yielded an inhibition of -2.86%. With CCn1c(C)nc2cc(C(=O)NNS(=O)(=O)c3ccc(C)cc3C)ccc21 the inhibition was -9.65%. With CC1(C)CN(CCc2ccccc2)C(=O)[C@H]1CC(=O)Nc1ccc(Br)cc1 the inhibition was 21.8%. Compound COc1ccc(C2=Nc3cc(C)ccc3OC2)cc1 has an inhibition of 14.7%. COC(=O)[C@]12C[C@H](CC(=O)NCc3ccccc3)C(=O)N(CCC3=CCCCC3)C1=C[C@H](C(C)(C)C)O[C@@H]2C showed an inhibition of 24.8%. O=C1C2C3C=CC(C4CC34)C2C(=O)N1/N=C/c1ccc(-c2ccccc2[N+](=O)[O-])o1 (stereo not drawn) was tested, and the inhibition was 13.7%. CN(CC(=O)NCC(c1ccccc1)N1CCCC1)S(=O)(=O)c1ccc(Cl)cc1 (stereo not drawn) showed an inhibition of -5.38%. In the case of COc1ccc2c(c1)C(C)=CC(C)(C)N2C(=O)Nc1ccccc1, the inhibition was 51.4% (active). For Cc1cc(C)cc(NC(=S)NCCCN2CCOCC2)c1, the inhibition was 0.01%. Work on Cc1nc2ccccc2c(=O)n1-c1ccc(F)c(NC(=O)c2cccs2)c1 yielded an inhibition of -0.94%. In the case of CCOC(=O)[C@H]1[C@H]2COc3ccccc3[C@@H]2N2C(=O)CN(Cc3ccccc3)C(=O)[C@@]12C, the inhibition was -6.74%. Cc1ccc(OC(=O)c2c(C)nn(-c3ccccc3)c2C)cc1 gave an inhibition of -6.31%. COC(=O)[C@@]12C[C@@H](CC(=O)NCc3cccc(C(F)(F)F)c3)C(=O)N(Cc3ccco3)C1=CCC(C)(C)C2 was tested, and the inhibition was 34.5% (active). COC(=O)C1=C(Nc2ccc(C)cc2)C=C(C)C(C(=O)OC)C1c1ccc(F)cc1 (stereo not drawn) was tested, and the inhibition was 15.8%. Work on CCc1ccc(/C=N/NC(=O)c2ccc(OC3CCCC3)cc2)s1 yielded an inhibition of 12.3%. In the case of CCOC(=O)c1c(C)[nH]c2c1-c1ccccc1C(=O)C2=O, the inhibition was 108% (active). With CNc1nccc(-c2ccc(Cl)cc2)c1C#N the inhibition was -58.4%. In the case of Cc1cc(C)cc(NC(=S)NC2CC3CCCC(C2)N3Cc2cccs2)c1 (stereo not drawn), the inhibition was -9.42%. For CCc1ccc2c(c1)NC(=O)C2(C)Cc1ccc(OC(F)(F)F)cc1 (stereo not drawn), the inhibition was 31.4% (active). In the case of Cc1cc(C)nc(-n2ncc3c2CC(c2ccc(C(C)C)cc2)CC3=O)n1 (stereo not drawn), the inhibition was 2.76%. CN1CCN(Cc2nc3cc(NC(=O)COc4ccc([N+](=O)[O-])cc4)ccc3n2C)CC1 was tested, and the inhibition was 33.6% (active). Work on CC(Sc1nncn1C)C(=O)Nc1ccccc1-c1ccccc1 (stereo not drawn) yielded an inhibition of 3.71%. Compound CCCCNS(=O)(=O)c1ccc2nc(SCC(=O)Nc3cc(C)cc(C)c3)[nH]c2c1 has an inhibition of 4.67%. With COc1ccccc1C1CC(=O)n2c(nc(-c3ccccc3)c2-c2ccccc2)S1 (stereo not drawn) the inhibition was -11.5%. CC(=O)c1c(N)n(C)c(=O)n(C)c1=O showed an inhibition of 5.25%. Compound CC1=C(C(=O)N2CCOCC2)CC(CC(=O)NCC2CCCCC2)C(=O)N1Cc1ccc(F)cc1 (stereo not drawn) has an inhibition of 14%. With CC(=O)N=c1ncn(CC(COC(C)=O)OC(C)=O)c2nc[nH]c12 (stereo not drawn) the inhibition was 6.99%. For CCC(=O)N(C)C(c1ccccc1Cl)c1nnnn1-c1c(C)cccc1C (stereo not drawn), the inhibition was -4.14%. With Cc1cc(C(=O)COc2ccccc2[N+](=O)[O-])c(C)n1-c1cccc(S(=O)(=O)N2CCOCC2)c1 the inhibition was 15.2%. CCCCn1ccnc1C(=O)c1cccc(S(=O)(=O)N2c3ccccc3CC2C)c1 (stereo not drawn) showed an inhibition of 26.1%. For COc1ccc2c(c1)C(C)=CC(C)(C)N2C(=O)CNCc1ccc2c(c1)OCO2, the inhibition was -2.62%. In the case of O=C(NCc1ccccn1)C1CCN(S(=O)(=O)c2ccc(Br)cc2)CC1, the inhibition was -7.95%. For Cc1ccc(NC(=O)COC(=O)C2C3CC4OC(=O)C2C4C3)cc1Cl (stereo not drawn), the inhibition was 6.39%. CCOC(=O)C1C(c2ccc(O)cc2)NC(=O)NC1(O)C(F)(F)F (stereo not drawn) was tested, and the inhibition was -18.4%. In the case of CC(C)Oc1ccc(CN2CCC2(C)C(=O)NCc2ccc(C(F)(F)F)cc2)cc1 (stereo not drawn), the inhibition was 35.6% (active). Cc1ccc(NC(=S)NCCN2CCOCC2)cc1 was tested, and the inhibition was 36.5% (active). Compound COCCn1c(=O)[nH]c(=O)c2cc(C(=O)c3cc(OC)ccc3O)cnc21 has an inhibition of 16.3%. For COc1ccc(F)cc1C(=O)C1CCCN(C(=O)CCc2ccccn2)C1 (stereo not drawn), the inhibition was 32.7% (active). COCCn1nnnc1C(c1cc2ccc(OC)cc2[nH]c1=O)N1CCc2ccccc2C1 (stereo not drawn) was tested, and the inhibition was 103% (active). Work on Cc1noc(C)c1C(=O)OCC(=O)N1CCN(S(=O)(=O)c2ccc3ccccc3c2)CC1 yielded an inhibition of 4.27%. For COc1cc2c(cc1OC)C(Cc1cc(OC)c(OC)cc1[N+](=O)[O-])=NCC2, the inhibition was 40% (active). C=CCSC1=C(C#N)C(c2cc(Br)c(O)c(OC)c2)CC(=O)N1 (stereo not drawn) gave an inhibition of -4.94%. In the case of CC(=O)OCc1cc(=O)n(C)c(=O)n1C, the inhibition was -3.25%. For COc1ccc(CNS(=O)(=O)c2cc3c4c(c2)CCN4C(=O)CC3)cc1, the inhibition was 9.3%. O=C(Nc1ccc(S(=O)(=O)NCC2CCCO2)cc1)c1ccc(F)cc1 (stereo not drawn) gave an inhibition of 14%. CCCCOCCCNC(=O)C[C@@H]1C[C@@]2(C(=O)OCC)CCCC=C2N(CCC2=CCCCC2)C1=O gave an inhibition of 15.7%. With O=C1NC[C@@H](CCCCN2CCN(CCc3ccc(O)cc3)C(=O)C2=O)N(CC2CCCCC2)C1=O the inhibition was -7.64%. In the case of O=c1ccn([C@@H]2O[C@H](CNS(=O)(=O)c3cc4ccccc4s3)[C@@H](O)[C@H]2O)c(=O)[nH]1, the inhibition was -7.44%. Work on Cc1ccnc(NS(=O)(=O)c2ccc(NC(=O)c3oc4ccc(F)cc4c3C)cc2)n1 yielded an inhibition of -2.26%. With Cc1ccnc(NS(=O)(=O)c2ccc(NC(=O)c3oc4ccccc4c3C)cc2)n1 the inhibition was 29.9% (active). Cc1ccc(C(=O)NC2CC(C)(C)NC(C)(C)C2)c(C)c1 showed an inhibition of -8.23%. With COc1ccc(/C=C2\N=C3CCCN3C2=O)cc1 the inhibition was 5.48%. Work on COC(=O)c1ccccc1N=Nc1c(C)[nH][nH]c1=O yielded an inhibition of -9.29%. In the case of Cc1noc(/C=C/c2ccco2)c1S(=O)(=O)N1CCC(C(=O)Nc2ccc(Cl)cn2)CC1, the inhibition was 2.84%. In the case of CCNC(=O)N1CCCC(C(=O)c2ccc(-c3ccccc3)cc2)C1 (stereo not drawn), the inhibition was -6.51%. Compound CC1(Cc2cccc(C#N)c2)C(=O)Nc2ccc(-c3cccc(C(F)(F)F)c3)cc21 (stereo not drawn) has an inhibition of 21.6%. Compound COP(=O)(OC)C(NC(=O)c1ccc(C)cc1)C(Cl)(Cl)Cl (stereo not drawn) has an inhibition of -12.8%. O=C(Nc1cccc(S(=O)(=O)N2CCCCC2)c1)c1ccc2c(c1)OCO2 was tested, and the inhibition was 30.3% (active). COc1ccc(C(=O)N2CCCC(C(=O)c3ccccc3OC)C2)cc1OC (stereo not drawn) was tested, and the inhibition was 4.28%.

— PubChem BioAssay AID651958 (The Scripps Research Institute Molecular Screening Center, 2012)
